# Measurements taken from ChEMBL document CHEMBL2218924, “A broad activity screen in support of a chemogenomic map for kinase signalling research and drug discovery” (Biochem J, 2013).
# Biological target: T1, Interleukin-1 receptor-associated kinase 4 (Homo sapiens) (UniProt Q9NWZ3)
# T1 sequence (whole entry): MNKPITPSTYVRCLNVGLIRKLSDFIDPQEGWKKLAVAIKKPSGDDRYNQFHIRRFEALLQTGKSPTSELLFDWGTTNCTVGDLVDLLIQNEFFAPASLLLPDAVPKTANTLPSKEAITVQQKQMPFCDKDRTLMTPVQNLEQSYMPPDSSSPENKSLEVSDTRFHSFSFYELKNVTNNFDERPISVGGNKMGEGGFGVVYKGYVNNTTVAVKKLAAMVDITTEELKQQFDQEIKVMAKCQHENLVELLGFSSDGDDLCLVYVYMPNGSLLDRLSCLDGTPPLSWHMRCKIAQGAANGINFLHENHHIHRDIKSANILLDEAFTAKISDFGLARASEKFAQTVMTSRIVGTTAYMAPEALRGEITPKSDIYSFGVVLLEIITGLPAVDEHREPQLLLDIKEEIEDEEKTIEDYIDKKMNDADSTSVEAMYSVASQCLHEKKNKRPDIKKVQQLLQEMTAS
# Conditions: at 1 µM
row,Compound,residual activity
1,N/C(=N\[N+](=O)[O-])N/N=C\c1ccc(-c2cccc([N+](=O)[O-])c2)o1,100%
2,COc1cc2ncnc(Nc3ccc(OCc4ccccc4)cc3)c2cc1OC,127%
3,O=c1[nH]c2ccccc2n1C1CCN(Cc2ccc(-c3nc4cc5[nH]cnc5cc4nc3-c3ccccc3)cc2)CC1,106%
4,O=C1c2ccccc2-c2nc3nnnn3nc21,129%
5,CC(C)[C@H](CO)Nc1nc(Nc2cccc(Cl)c2)c2ncn(C(C)C)c2n1,45%
6,c1cc(-c2cnn3cc(-c4ccc(OCCN5CCCCC5)cc4)cnc23)ccn1,81%
7,CCn1cnc2c(Nc3cccc(Cl)c3)nc(N[C@@H]3CCCC[C@@H]3N)nc21,85%
8,COc1cc(OC)c(/C=C2\C(=O)Nc3ccccc32)c(OC)c1,81%
9,O=C1Nc2ccc3ncsc3c2/C1=C/c1c[nH]cn1,41%
10,O=[N+]([O-])/C=C/c1ccc2c(c1)OCO2,116%
11,COC(=O)[C@@]1(O)C[C@H]2O[C@]1(C)n1c3ccccc3c3c4c(c5c6ccccc6n2c5c31)C(=O)NC4,-2%
12,CC(C)(C)c1cc(C=C(C#N)C#N)cc(Br)c1O,112%
13,O=C1NC(=O)c2c1c1c3ccccc3n3c1c1c2c2ccccc2n1C1CCC3O1,38%
14,C[S+]([O-])c1ccc(-c2nc(-c3ccc(F)cc3)c(-c3ccncc3)[nH]2)cc1 (stereo not drawn),113%

# Biological target: T1, Interleukin-1 receptor-associated kinase 4 (Homo sapiens)
# Conditions: at 10 µM
row,Compound,residual activity
1,N/C(=N\[N+](=O)[O-])N/N=C\c1ccc(-c2cccc([N+](=O)[O-])c2)o1,85%
2,COc1cc2ncnc(Nc3ccc(OCc4ccccc4)cc3)c2cc1OC,92%
3,O=c1[nH]c2ccccc2n1C1CCN(Cc2ccc(-c3nc4cc5[nH]cnc5cc4nc3-c3ccccc3)cc2)CC1,93%
4,O=C1c2ccccc2-c2nc3nnnn3nc21,108%
5,CC(C)[C@H](CO)Nc1nc(Nc2cccc(Cl)c2)c2ncn(C(C)C)c2n1,9%
6,c1cc(-c2cnn3cc(-c4ccc(OCCN5CCCCC5)cc4)cnc23)ccn1,18%
7,CCn1cnc2c(Nc3cccc(Cl)c3)nc(N[C@@H]3CCCC[C@@H]3N)nc21,23%
8,COc1cc(OC)c(/C=C2\C(=O)Nc3ccccc32)c(OC)c1,75%
9,O=C1Nc2ccc3ncsc3c2/C1=C/c1c[nH]cn1,15%
10,O=[N+]([O-])/C=C/c1ccc2c(c1)OCO2,107%
11,COc1ccc2c(c[n+](C)c3c4cc5c(cc4ccc23)OCO5)c1OC,83%
12,COC(=O)[C@@]1(O)C[C@H]2O[C@]1(C)n1c3ccccc3c3c4c(c5c6ccccc6n2c5c31)C(=O)NC4,0%
13,O=C1NC(=O)c2c1c1c3ccccc3n3c1c1c2c2ccccc2n1C1CCC3O1,18%
14,C[S+]([O-])c1ccc(-c2nc(-c3ccc(F)cc3)c(-c3ccncc3)[nH]2)cc1 (stereo not drawn),86%
